NPR1 activator = GC-A (human) enzyme activation; P16066; HEK293 GC-A cells, cGMP TR-FRET, EC30 ANP; 0% at EC30 ANP, 100% saturating ANP; activation, % at 10 µM; 370,000 tested, 0.14% active; in the data active = activation above about 40%
Target sequence (P16066 whole entry, looked up): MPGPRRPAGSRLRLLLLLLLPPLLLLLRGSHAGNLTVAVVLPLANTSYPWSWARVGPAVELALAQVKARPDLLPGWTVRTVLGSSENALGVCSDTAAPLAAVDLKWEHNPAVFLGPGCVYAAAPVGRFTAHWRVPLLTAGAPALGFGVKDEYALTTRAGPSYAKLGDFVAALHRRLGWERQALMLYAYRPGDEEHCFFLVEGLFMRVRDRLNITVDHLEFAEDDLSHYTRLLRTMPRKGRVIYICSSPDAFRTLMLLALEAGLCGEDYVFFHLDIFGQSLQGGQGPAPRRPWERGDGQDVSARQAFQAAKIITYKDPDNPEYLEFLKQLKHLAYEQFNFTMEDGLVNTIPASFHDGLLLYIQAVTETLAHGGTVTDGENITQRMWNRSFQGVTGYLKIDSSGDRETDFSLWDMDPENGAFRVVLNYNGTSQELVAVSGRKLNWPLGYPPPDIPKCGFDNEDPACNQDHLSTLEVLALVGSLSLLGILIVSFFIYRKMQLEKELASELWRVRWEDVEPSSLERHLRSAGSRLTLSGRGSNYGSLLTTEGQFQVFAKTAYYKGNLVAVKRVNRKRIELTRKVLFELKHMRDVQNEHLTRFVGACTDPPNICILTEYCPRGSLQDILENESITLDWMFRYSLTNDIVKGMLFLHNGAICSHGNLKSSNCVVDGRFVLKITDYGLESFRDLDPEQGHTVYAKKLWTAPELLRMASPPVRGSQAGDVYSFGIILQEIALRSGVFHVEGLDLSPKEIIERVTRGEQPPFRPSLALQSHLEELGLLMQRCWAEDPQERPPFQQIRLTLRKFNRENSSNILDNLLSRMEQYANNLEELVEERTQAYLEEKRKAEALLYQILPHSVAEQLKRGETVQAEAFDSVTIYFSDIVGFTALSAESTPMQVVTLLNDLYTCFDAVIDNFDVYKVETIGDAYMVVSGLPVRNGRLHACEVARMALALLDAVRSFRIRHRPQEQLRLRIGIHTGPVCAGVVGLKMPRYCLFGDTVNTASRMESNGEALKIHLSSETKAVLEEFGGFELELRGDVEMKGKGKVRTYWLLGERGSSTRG
NPR2 activator = GC-B (human) receptor activation; P20594; HEK293-GC-B cells, CNP EC30, cGMP TR-FRET; 0% at EC30 CNP, 100% saturating CNP; AID 1920062; 370,000 tested, 0.11% active; activation, % at 10 µM;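 active = activation at 10 µM reaching about 35% in either raw or pattern-adjusted values, limit read from the data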
HDAC3 inh = blocks human histone deacetylase 3. O15379. 320,000 tested, 0.15% active. recombinant HDAC3, fluorogenic peptide/trypsin coupled, fluorescence. inhibition, % at 8.3 µM; in the data active = inhibition above about 26%, passing the limit was not always enough; inconclusive = no clear call, values can overlap the other calls
ALR H2O2 inh = human ALR oxidase inhibition via reduced H2O2; P55789; purified ALR, DTT oxidation, H2O2 HRP-luminol luminescence; inhibition, % (concentration not given with the values); 290,000 tested, 3.8% active; AID 485317;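 active = mean replicate inhibition above about 79%, with every replicate also reaching it, limit read from the data; inconclusive = only one of the two criteria met; inactive = mean below limit and not every replicate reaching it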
* marks the source's active call; other numbers are inactive results; ? = inconclusive; · = no result given. The entries come from a sample that favours hits as a whole.

SMILES | NPR1 activator | NPR2 activator | HDAC3 inh | ALR H2O2 inh
Oc1ccc(-c2nc(-c3ccc(O)c(O)c3)cs2)cc1 | -2 | -11 | 9 | 99*
Cc1cc(C)nc(OC(=O)c2ccc(Cl)cc2Cl)n1 | 2 | 18 | -7 | 98*
CCCc1cc(SCC(=O)Nc2c(C)n(C)n(-c3ccccc3)c2=O)n2c(nc3ccccc32)c1C#N | -2 | -1 | -1 | 98*
COc1ccc(N2CCN(S(=O)(=O)c3c(C)nc4sccn4c3=O)CC2)cc1 | 1 | -1 | -2 | 84*
CCOc1ccc(C(=O)/C=C/c2ccc(OC)c(OC)c2)cc1 | 3 | -2 | 5 | 97*
Cc1oc(-c2ccccc2Cl)nc1CS(=O)CC(=O)NCCCN1CC(C)CC(C)C1 (centres undefined) | 3 | 0 | ? | 89*
CCOC(=O)c1cc2c(=O)n3ccccc3nc2n(Cc2ccco2)c1=NC(=O)c1ccccc1OCC | 6 | -1 | -29 | 90*
COc1ccc(CSc2nc(C)[nH]c2[N+](=O)[O-])cc1[N+](=O)[O-] | 4 | -8 | 1 | 100*
COc1ccccc1CNC(=O)COc1ccccc1C | 4 | -1 | 5 | 5
O=C(N/N=C/c1sc2ccccc2c1O)c1ccccc1 | · | · | 6 | 88*
CCN(CC)C(=O)[C@H]1C[C@H](CC(=O)NCCN2CCOCC2)C(=O)N2CCc3c([nH]c4cc(-c5ccco5)ccc34)[C@]12C | 2 | 2 | · | ·
C=CCNc1nc(N)c(C(=O)Nc2cc(C)on2)s1 | 0 | -1 | 2 | 11
CCCc1ccc(Oc2cn[nH]c2-c2ccc(O)cc2O)cc1 | 40* | 1 | 0 | -4
O=C(/C=C/c1ccc(O)c(O)c1)OC1C(O)CC(OC(=O)/C=C/c2ccc(O)c(O)c2)(C(=O)O)CC1O (centres undefined) | -1 | 2 | 8 | 99*
Cc1cc(NC(=O)CN2C(=O)CCSc3ccccc32)no1 | -3 | 1 | 1 | ·
CCCCn1nnnc1C(c1cc2ccccc2o1)N(CCN(C)C)Cc1ccccc1 (centres undefined) | -23 | -13 | · | ·
CC(=O)Nc1cccc(-c2csc(N)n2)c1 | 3 | -6 | -6 | 98*
O=C(C(=O)N1CCN(C(=O)c2ccccc2C(F)(F)F)CC1)c1cccc(C(F)(F)F)c1 | -1 | 4 | · | ·
CC(C(=O)NCc1ccco1)n1ccc2cc(S(=O)(=O)N3CCCCC3)ccc21 (centres undefined) | 2 | 1 | -7 | 0
C=C(C)CNC(=S)N/N=C/c1ccc(N2CCOCC2)cc1 | -2 | 3 | -20 | ?
c1csc(CNc2nc3ccccc3n2CCN2CCOCC2)c1 | -5 | -14 | -1 | 16
O=C(CSc1nccc(=O)[nH]1)Nc1ccc(S(=O)(=O)N2CCOCC2)cc1 | 3 | -2 | 1 | 99*
N#CCCN(C(=O)CSc1ccc2c(c1)OCCO2)c1ccccc1 | -4 | 2 | 1 | 89*
Brc1ccc2nc(-c3cccs3)c(NCC3CCCO3)n2c1 (centres undefined) | -3 | 5 | 0 | 98*
O=C(Oc1ccccc1-c1csnn1)c1cccs1 | -2 | -1 | 4 | 99*
SMILES | NPR1 activator | NPR2 activator | HDAC3 inh | ALR H2O2 inh
CCNC(=O)C(=O)c1c(-c2ccccc2)[nH]c2ccccc12 | 4 | 1 | ? | 2
N#Cc1cnn(-c2ccccc2)c1NC(=O)CN1CCOCC1 | 5 | 4 | -4 | -6
CN1CCc2[nH]c3ccc(C(=O)NN)cc3c2C1 | 6 | -3 | 4 | 98*
Cc1cccc(C)c1Nc1c(-c2ccc(N3CCOCC3)cc2)nc2ncccn12 | 5 | 2 | -8 | ·
CN(C)CCn1c2c(c(SCC(=O)Nc3cccc4ccccc34)nc1=O)CCC2 | -1 | 4 | 3 | 14
O=C(c1ccoc1)N1CCCC(N2CCN(c3cccc(Cl)c3)CC2)C1 (centres undefined) | 2 | -1 | -5 | 93*
CC1CCN(c2nc3ccc(C(=O)NCCCN4CCCCC4C)cc3s2)CC1 (centres undefined) | -3 | -4 | 0 | 6
CNC(=O)COC(=O)/C=C/c1nc2ccccc2s1 | 5 | -1 | 3 | ·
COc1ccc(OC)c(C2Nc3ccccc3NC3=C2C(=O)CC(C)(C)C3)c1 (centres undefined) | -5 | -3 | 7 | 99*
O=c1[nH]c(/C=C\c2ccccc2F)nc(O)c1[N+](=O)[O-] | 2 | 6 | 2 | 97*
O=C(CCC(=O)OCC(=O)c1ccc([N+](=O)[O-])cc1)NC1CCCCC1 | -3 | -3 | 5 | 80*
CCOc1ccc(NC(=O)CSc2nnc(C3CC3)n2N)cc1 | 1 | -2 | 3 | 98*
Oc1ccc(-c2n[nH]c(=S)n2Cc2ccccc2)cc1 | 1 | 8 | 3 | 97*
COc1ccc(Cl)c2c1[nH]c1nc(SCc3ccccn3)nnc12 | 26 | 21 | -1 | -11
CCCCNC(=O)CC1N=C2c3ccccc3N=C(SCC(=O)Nc3cccc(C)c3)N2C1=O (centres undefined) | 2 | 0 | ? | 98*
COc1ccc(OC)c(NC(=O)CS(=O)(=O)Cc2nc(-c3ccccc3C)oc2C)c1 | -11 | -5 | -3 | -2
COc1cc(-c2cc(NC(C)=O)c3ncc(-c4ccc(F)cc4)n3c2)cc(OC)c1OC | 23 | 28 | · | ·
O=C(C(=O)N1CCC(CNC(=O)c2cccs2)CC1)c1cc2ccccc2o1 | -10 | -9 | · | ·
CCC(C)c1c(O)nc(SCC(=O)c2ccccc2)[nH]c1=O (centres undefined) | -1 | 1 | 33* | 99*
COC(=O)c1ccc(NC(=O)Cn2nnc3ccccc32)cc1 | -1 | 1 | -5 | 5
CCCc1nn(C)c2c(=O)[nH]c(-c3cc(S(=O)(=O)N4CCN(C)CC4)ccc3OCC)nc12 | 52* | 58* | -1 | 4
O=S(=O)(c1ccc(NC(=S)N/N=C/c2ccc(O)c(O)c2)cc1)N1CCOCC1 | -2 | -2 | 1 | 99*
Cc1ccc(C)c(NC(=O)CN(C)C(=O)c2ccccc2OCc2c(C)noc2C)c1 | -3 | -4 | 5 | -2
COc1ccc(N2C(=O)CSC23C(=O)N2CCCc4cccc3c42)cc1 (centres undefined) | -14 | -12 | -8 | 10
COc1ccc(OCc2n[nH]c(=S)n2Cc2ccco2)cc1 | -3 | -4 | -1 | 36
SMILES | NPR1 activator | NPR2 activator | HDAC3 inh | ALR H2O2 inh
Cc1cccc(C(=O)Nc2nnc(-c3ccncc3)o2)c1 | -4 | 1 | -3 | 97*
COc1ccc(N2CCN(C(=O)CCC(=O)N3CC(C)Oc4ccccc43)CC2)cc1 (centres undefined) | 2 | 0 | 1 | 78*
Cc1ccc(N2CC(=O)N(NC(=O)CN3CCN(c4ccccc4)CC3)CC2=O)cc1 | 3 | 1 | -2 | 85*
O=[n+]1cc(-c2cc3ccccc3o2)n([O-])c2c1CCCC2 | 0 | -1 | ? | 98*
Cc1ccc(/C=C2/C(=N)N3N=C(CC(=O)N4CCCC4)SC3=NC2=O)cc1 | -2 | 0 | 2 | 97*
CC(=O)Nc1ccc(/C(N=Nc2ccccc2)=N/N=C(N)N)cc1 | 3 | -11 | · | ·
Cc1nn(C)cc1/C=N/O | 1 | 2 | -2 | -4
CN(CC(=O)Nc1ccc(N2CCOCC2)cc1)C(=O)CCNC(=O)c1ccc(Br)cc1 | 2 | -3 | · | 96*
COc1ccc(/C=C(/NC(=O)c2cccc([N+](=O)[O-])c2)C(=O)O)cc1 | 0 | 1 | · | 9
COc1cc(/C=N/Nc2nn3cnnc3c3ccccc23)ccc1O | 0 | -4 | 5 | 4
O=C(OCC(=O)N1CCN(C(=O)c2ccco2)CC1)c1cc(-c2ccc(Cl)c(Cl)c2Cl)nc2ccccc12 | 3 | 9 | 2 | ·
